About 9,900 (2.8%) of roughly 350,000 compounds were called active. A call without a number means that no potency is given here. About 15% were inconclusive and are not listed. Calls come from the whole dose curve; as a rule, active = well fitted activation curve with a large enough effect; inconclusive = small, poorly fitted or top-dose-only effect; inactive = no such curve, though single readings can be large or run the other way. The full list was thinned out, with actives kept by preference.
Potency is the fitted concentration of half-maximal effect.

The assay is described as follows: A quantitative high throughput screen for small molecules that induce DNA re-replication in MCF 10a normal breast cells. Note: nearly all actives have a fitted effect of over 50% in size. The settings on record: MCF 10A DNA re-replication, Hoechst nuclear intensity, 48 h; series mostly up to 46.1 µM. The text has this:
H Molecular Libraries Probe Production Network [MLPCN]
NIH Chemical Genomics Center [NCGC]
Assay Provider: Melvin DePamphilis, NICHD, NIH
Eukaryotic cells normally restrict genome duplication to once per cell division. When this process is aberrant, DNA re-replication occurs when cells reinitiate DNA replication before the first round of replication is complete. DNA re-replication induces the DNA damage response, arrests cell proliferation, and triggers apoptosis. The cell cycle components cyclin A, Cdt-1, Cdc6 and geminin are critical regulators of this process and their misregulation results in DNA re-replication in normal and cancer cells. To identify compounds that induce re-replication in normal cells, an image-based assay was used to measure DNA content of nuclei, as detected by the fluorescent DNA binding dye, Hoechst. Cell nuclei were imaged by a fluorescence scanning plate imager and compounds that induce DNA re-replication were identified by the increase of nuclei with elevated fluorescence intensity
For screening, 250 cells in 5 uL/well were dispensed into black clear 1536-well plates (Aurora) using a solenoid-based dispenser. Following transfer of 23 nL compound or DMSO vehicle by a pin tool, the plates were incubated 48 hr at 37 C and 5% CO2. After addition of 1 uL/well Hoescht stain, the plates were incubated 40 min at 37 C, 5% CO2 and total intensity of fluorescent objects (nuclei) were enumerated by an Acumen Explorer Ex3 (TTP LabTech) fluorescence scanning plate imager (405 nm excitation, 500-530 nm emission).
Keywords: NIH Roadmap, MLPCN, MLI, MLSMR, qHTS, NCGC, DNA replication, cancer
For `CC(=NNC(=O)c1ccc2nc[nH]c2c1)c1ccc(Br)cc1`, the Potency result is “inactive”. As for `CCOc1ccc(C(=O)CCN2CCOCC2)cc1`, the Potency was 18.4 µM (active).

As for `CCSc1nnc(NC(=O)c2ccc(C)cc2)s1`, the Potency entry was “inactive”.

Regarding `COc1ccc(C(C[N+](=O)[O-])n2nc(C)cc2C)cc1` (stereo not given), the Potency is 13 µM (active). With `CCCOc1ccc(C(=O)NCCc2ccccc2)cc1` the entry was “inactive”; with `COc1ccccc1C(=O)c1ccccc1C(=O)c1ccccc1`, “inactive”; with `CCCOc1ccc(C(=O)CCC(=O)OC(C)C(=O)Nc2ccc(NC(C)=O)cc2)cc1` (stereo not given), “inactive”. Then `Cc1ccc(-c2cc(C(=O)Nc3nn[nH]n3)c3ccccc3n2)c(C)c1`, with “inactive”; and `C=CCN1C2CCCC1CC(NC(=S)Nc1cccc(OC)c1)C2` (stereo not given), with “inactive”. With `COc1ccc(CNC(=O)Cc2ccc(-c3ccccc3)cc2)cc1OC` the figure was 11.6 µM (active); with `COc1ccc(C2NCCCC2c2ccccc2)cc1` (stereo not given), “inactive”.

Turning to `CCN(CC(=O)Nc1ccc(OC)cc1)C(=O)c1ccc(Cl)c(S(=O)(=O)N2CCCC2)c1`, the Potency result is “inactive”. With `CC(C)(C)OC(=O)CNC(=O)c1[nH]cnc1C(=O)N[C@@H](CCCCN)C(=O)OC(C)(C)C`, the Potency result was “inactive”. For the molecule `CC(C)c1nc2ccc(C(=O)O)cc2[nH]1`, the Potency is 11.6 µM (active). With `COc1ccccc1-c1nc(C#N)c(N2CCC(C(N)=O)CC2)o1`, the Potency result is “inactive”. In the case of `CC(C)Cn1cnc2c(SCc3ccc(Cl)cc3)nc(N)nc21`, the Potency result is “inactive”.

`O=C(O)/C=C/C(=O)Nc1ccc(F)cc1F`: the Potency entry is “inactive”.

Regarding `CCCC(=O)NC(=S)Nc1ccc(CN2CCOCC2)cc1`, the Potency is 0.651 µM (active). `CCOC(=O)N1CCN(CC(=O)c2c(C)[nH]c3ccccc23)CC1`: the Potency result is “inactive”.

As for `CCOC(=O)C1=C(CC)Nc2ccccc2N=C1N`, the Potency entry is “inactive”. On to `O=S(=O)(NCCCCCCNS(=O)(=O)c1c(F)cccc1F)c1ccc2c(c1)OCCO2`, for which the Potency result is “inactive”. For the molecule `COc1cc(/C=N/Nc2ccc(C)cc2)cc(Br)c1O`, the Potency was 25.9 µM (active). Then `CCOc1cc(C2C(C(=O)OC)=CN(C3CCCC3)C=C2C(=O)OC)cc(Br)c1O`, with “inactive”. Then `O=C(N[C@@H]1C/C=C\C[C@@H](CC(=O)N(CCO)Cc2ccccc2)C(=O)N[C@H](Cc2ccccc2)COC1=O)OCC1c2ccccc2-c2ccccc21`, with “inactive”; and `COc1ccc(N(C(=O)c2snc(C(N)=O)c2N)C(C(=O)NC2CCCC2)c2ccc(C)o2)c(OC)c1` (stereo not given), with 20.6 µM (active); and `COc1ccc(/C=C/C(=O)Nc2c(C)nn(C)c2C)cc1COc1ccc(Br)cc1`, with 4.61 µM (active). With `O=C(CSc1nc2ccccc2c(=O)n1-c1ccccc1F)N1CCOCC1` the entry was “inactive”; with `Cc1cccc(C)c1NC(=O)CN(C)C(=O)CCC(=O)c1ccccc1`, “inactive”.

Regarding `O=C(CSc1n[nH]c(=O)n1-c1ccccc1)Nc1ccccc1C(F)(F)F`, the Potency result was “inactive”.

Regarding `COc1cc(OC)cc(C(=O)NNC(=O)Cc2cccs2)c1`, the Potency entry is “inactive”. With `CCN(CC)CCCC(C)n1c2nc(=O)[nH]c(=O)c-2nc2cc(Cl)ccc21` (stereo not given) the entry was “inactive”; with `CN1CCOC1c1ccc(C2OCCN2C)cc1` (stereo not given), “inactive”; with `CCOc1cc(N2CCOCC2)c(OCC)cc1NC(=O)COc1cccc2cccnc12`, 15.8 µM (active). With `COc1ccccc1C(=O)COC(=O)COc1ccc(C#N)cc1` the entry was “inactive”. Then `O=C1CC[C@@H]2CC3(C[C@@H]4CCN1[C@H]24)Nc1cc([N+](=O)[O-])ccc1NC3=NC1CCCCC1` (stereo not given in full), with “inactive”; and `O=C(O)C(c1cccs1)C1(O)CCCCC1` (stereo not given), with “inactive”. Regarding `CCN(C(=O)COC(=O)Cc1c(F)cccc1Cl)c1c(N)n(Cc2ccccc2)c(=O)[nH]c1=O`, the Potency entry was “inactive”.

Consider `COc1ccc(OCCCON2C(=O)c3ccccc3C2=O)cc1`, for which the Potency entry is “inactive”.

Regarding `O=C(NN=Cc1ccc([N+](=O)[O-])cc1)C1CC1`, the Potency entry is “inactive”. Take `O=C1c2ccccc2C(=O)C1C(=O)C1CC1`: the Potency entry is “inactive”. Then `CC(=O)OCC(=O)C1(O)CCC2C3CC(C)C4=CC(=O)CCC4(C)C3C(O)CC21C` (stereo not given), with “inactive”. With `COc1cccc(NC(=O)COc2cccnc2[N+](=O)[O-])c1`, the Potency entry was “inactive”. On to `CC(=O)Nc1ccc(NC(=O)c2sc3nc4c(c(-c5ccc(C)cc5)c3c2N)CCC4)cc1`, for which the Potency was 5.8 µM (active).

As to `CCOC(=O)c1ccccc1NS(=O)(=O)c1ccc(OC)cc1`, the Potency is 16.4 µM (active). As for `Cc1noc(C)c1NC(=O)Nc1cccc2c1O[C@H](CN(C)S(=O)(=O)c1c(C)noc1C)[C@@H](C)CN([C@H](C)CO)C2=O`, the Potency entry was “inactive”. `CCc1ccccc1NC(=O)c1ccc2snnc2c1`: the Potency entry was “inactive”. With `c1ccc(-n2nnnc2-c2cccnc2)cc1` the entry was “inactive”; with `COc1ccc(Cc2nc3ccc(C(=O)NCC4CCOCC4)cc3o2)cc1OC`, “inactive”. With `CCOc1ccc(S(=O)(=O)N2CCN(C(=O)c3oc4ccccc4c3C)CC2)cc1`, the Potency entry is “inactive”.

In the case of `O=C(CN1C(=O)NC2(CCOc3ccccc32)C1=O)Nc1cccc([N+](=O)[O-])c1` (stereo not given), the Potency result was “inactive”. Then `CCOC(=O)N1CCN(C(=O)c2ccc(S(=O)(=O)Nc3cccc(C(F)(F)F)c3)cc2)CC1`, with “inactive”; and `COc1cc(/C=N/NC(=S)Nc2cccnc2)cc(OC)c1O`, with “inactive”. With `O=C(c1cc2ccccc2o1)N1CCN(S(=O)(=O)c2ccc(Cl)s2)CC1` the entry was “inactive”; with `COC(=O)C1CC2=C(CC(C)(C)CC2=O)N(c2ccccc2)C1=O` (stereo not given), “inactive”; with `COC(=O)c1sc(NC(=O)COC(=O)C2CCC2)c(C(=O)OC)c1C`, “inactive”. Turning to `FC(F)(F)c1cc(-c2ccco2)nc(NCc2ccc(Cl)cc2)n1`, the Potency was 16.4 µM (active). Then `COc1ccc(-n2c(=S)[nH]c3sc4c(c3c2=O)CCc2ccccc2-4)cc1`, with “inactive”. Turning to `COc1ccccc1C1CCN(c2ccc([N+](=O)[O-])cn2)CC1`, the Potency entry is “inactive”. As for `O=C(COC(=O)Cn1[nH]c(=O)c2ccccc2c1=O)Nc1ncc(Cl)cc1Cl`, the Potency result is “inactive”.

On to `Cc1ccccc1SCC(=O)OCC(=O)N1CC(=O)Nc2ccccc21`, for which the Potency entry is “inactive”. With `COc1cccc2oc(CCc3ccccc3)cc(=O)c12` the entry was “inactive”.

`Cc1ccc(S(=O)(=O)Nc2ccc3c(c2)C(=O)N([C@H](C)CO)C[C@@H](C)[C@@H](CN(C)C(=O)Nc2cccc4ccccc24)O3)cc1`: the Potency result was “inactive”. With `Cc1ccc(NC(=O)COC(=O)C2CC2)cc1S(=O)(=O)N1CCOCC1` the entry was “inactive”; with `CCCN(CC(=O)Nc1ccccc1C)C(=O)c1cc(=O)[nH]c2ccccc12`, “inactive”; with `Cc1ccc(C(=O)NCCNC(=O)c2cnccn2)cc1`, “inactive”.
